Experimental data taken from PubChem BioAssay AID1159580 (chemical genetic matrix, 2015).
The whole screen tested about 5,500 compounds, of which about 2,000 (36%) were called active. About 18% were inconclusive and are not listed. Cut-off read from the data, not from the text of the source: active = normalized growth mostly below about 0.91 (no sharp cut-off); inconclusive = no clear call, values can overlap the other calls; inactive = mostly above about 0.92. The list shows a part of the results.

Assay: chemical genetic growth profiling, strain panel (AID 1159580);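 note: tested at 20 µM; growth read once vehicle control cultures reached saturation at 30 °C; 1 = growth at the plate median or of vehicle wells; lower values mean less growth of the strain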
Conditions: S. cerevisiae deletion strains, growth OD
[1] = locus YHR030C, strain SLT2, active compounds read low
[2] = locus YHR079C, strain IRE1, active compounds read low
[3] = locus YJL095W, strain BCK1, active compounds read low
[4] = locus YJR066W, strain TOR1, active compounds read low
[5] = locus YLR113W, strain HOG1, active compounds read low
[6] = locus YNL183C, strain NPR1, active compounds read low
[7] = locus YOR231W, strain MKK1, active compounds read low
[8] = locus YPL256C, strain CLN2, active compounds read low

Measured: normalized growth

Cc1ccc(C(O)(c2ccccc2)c2ccccc2)c2ccccc12
inactive: locus YAR019C, strain CDC15, active compounds read low 0.992 | locus YBL105C, strain PKC1, active compounds read low 0.985 | locus YBR135W, strain CKS1, active compounds read low 0.98 | locus YBR136W, strain MEC1, active compounds read low 0.983 | locus YBR160W, strain CDC28, active compounds read low 0.985 | locus YDL017W, strain CDC7, active compounds read low 0.992 | locus YDL028C, strain MPS1, active compounds read low 0.985 | locus YDL101C, strain DUN1, active compounds read low 0.97 | locus YDL108W, strain KIN28, active compounds read low 0.981 | locus YDL132W, strain cdc53, active compounds read low 0.976 | locus YDL214C, strain PRR2, active compounds read low 0.963 | locus YDR052C, strain DBF4, active compounds read low 0.992 | locus YDR054C, strain cdc34, active compounds read low 0.988 | locus YDR226W, strain ADK1, active compounds read low 0.983 | locus YDR477W, strain SNF1, active compounds read low 0.975 | locus YER123W, strain YCK3, active compounds read low 1 | locus YER133W, strain GLC7, active compounds read low 0.998 | locus YFL009W, strain cdc4, active compounds read low 0.982 | locus YFL029C, strain CAK1, active compounds read low 0.993 | locus YFR003C, strain YPI1, active compounds read low 0.988 | locus YFR019W, strain FAB1, active compounds read low 0.952 | locus YFR028C, strain CDC14, active compounds read low 0.979 | locus YGR040W, strain KSS1, active compounds read low 0.947 | locus YGR052W, strain FMP48, active compounds read low 0.982 | locus YGR092W, strain DBF2, active compounds read low 0.907 | [1] 1.02 | [2] 0.996 | locus YHR082C, strain KSP1, active compounds read low 1 | locus YHR205W, strain SCH9, active compounds read low 0.858 | locus YIL147C, strain SLN1, active compounds read low 0.993 | [3] 0.904 | locus YJL128C, strain PBS2, active compounds read low 0.926 | locus YJL157C, strain FAR1, active compounds read low 0.997 | locus YJR016C, strain ILV3, active compounds read low 0.995 | locus YJR066W, strain TOR1 (second series), active compounds read low 0.963 | [4] 1.01 | locus YKL048C, strain ELM1, active compounds read low 0.965 | locus YKL067W, strain YNK1, active compounds read low 0.975 | locus YKL101W, strain HSL1, active compounds read low 0.953 | locus YKL193C, strain SDS22, active compounds read low 0.989 | locus YKL203C, strain TOR2, active compounds read low 1.01 | [5] 0.936 | locus YLR133W, strain CKI1, active compounds read low 0.949 | locus YLR403W, strain SFP1, active compounds read low 0.916 | locus YML070W, strain DAK1, active compounds read low 0.959 | locus YMR001C, strain CDC5, active compounds read low 0.988 | locus YMR205C, strain PFK2 (second series), active compounds read low 0.976 | locus YMR277W, strain FCP1, active compounds read low 0.991 | locus YNL006W, strain LST8, active compounds read low 0.984 | locus YNL020C, strain ARK1, active compounds read low 0.955 | locus YNL161W, strain CBK1, active compounds read low 0.98 | [6] 0.987 | locus YNL207W, strain RIO2, active compounds read low 0.991 | locus YNL222W, strain SSU72, active compounds read low 0.983 | locus YNL307C, strain MCK1 (second series), active compounds read low 0.904 | locus YOL078W, strain AVO1, active compounds read low 0.979 | locus YOL136C, strain PFK27, active compounds read low 0.929 | locus YOR061W, strain CKA2, active compounds read low 0.979 | locus YOR119C, strain RIO1, active compounds read low 1.05 | [7] 0.966 | locus YOR329C, strain SCD5, active compounds read low 0.992 | locus YPL031C, strain PHO85, active compounds read low 0.983 | locus YPL153C, strain RAD53, active compounds read low 1 | locus YPL204W, strain HRR25, active compounds read low 0.956 | locus YPL209C, strain IPL1, active compounds read low 0.983 | [8] 1.04 | locus YPR025C, strain CCL1, active compounds read low 0.99 | locus YPR106W, strain ISR1, active compounds read low 0.97 | locus YPR111W, strain DBF20, active compounds read low 0.953 | strain NNK1, active compounds read low 0.976 | strain TSCII, active compounds read low 0.982

CCCCCCCCCCCCCCCCCCCCCCO
inactive: [1] 1.08 | [2] 0.973 | [3] 0.989 | [4] 0.967 | [5] 0.965 | [6] 0.916 | [7] 0.99 | [8] 0.99
